Data reported in PubChem BioAssay (NCATS).
Inconclusive results are not listed. Entries that show only a call come without a potency. The source made the active and inactive calls. Calls come from the whole dose curve; as a rule, active = well fitted curve in the direction sought with a large enough effect; inconclusive = small, poorly fitted or top-dose-only effect, or another doubt; inactive = no such curve, though single readings can be large; an effect the other way counts as inactive or inconclusive.

What was measured:
[1] = molecular target: Voltage-gated inwardly rectifying potassium channel KCNH2 (Homo sapiens) (UniProt Q12809); test: qHTS Assay for Small Molecule Inhibitors of the Human hERG Channel Activity (AID 588834);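 note: lower thallium flux fluorescence means stronger hERG block; nearly all actives have a fitted effect of over 50% in size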
Summary of the method: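 U2OS cells transduced with hERG via BacMam (MOI ~100), plated 2000/well, loaded with FluxOR thallium dye, compound ~10 min, then stimulation buffer; fluorescence decrease read kinetically; AC50 from Hill fits.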

[2] = molecular target: Luciferin 4-monooxygenase (Photinus pyralis) (UniProt P08659); test: Biochemical firefly luciferase enzyme assay for NPC (AID 624030); note: nearly all actives have a fitted effect of over 70% in size
Summary of the method: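 Purified P. pyralis luciferase at 10 nM in 50 mM Tris Acetate (final), luminescence read within 5 minutes of enzyme addition to compounds. Activity normalised to PTC124 versus DMSO; concentration-response curves classed by r2, magnitude and activity.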

[3] = S16 Schwann cell viability assay (CellTiter-Glo assay) (AID 624031); note: nearly all actives have a fitted effect of over 70% in size
Summary of the method: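 This viability control uses native rat S16 Schwann cells grown in DMEM plus 10% FBS. After a 24 h compound treatment at 37 °C, CellTiter-Glo luminescence reports ATP content, scaled against DMSO-treated and cell-free wells.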

[4] = S16 Schwann cell PMP22 intronic element firefly luciferase assay (AID 624032); note: nearly all actives have a fitted effect of over 30% in size
Summary of the method: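 Rat S16 Schwann cells stably carrying firefly luciferase driven by a PMP22 intronic element, in 10% FBS, treated 24 h at 37 C. ONE-Glo luminescence normalized to PTC124 control and DMSO (0%); curves classed by r2, magnitude and activity.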
Potency is the fitted concentration of half-maximal effect.

Sequence of Voltage-gated inwardly rectifying potassium channel KCNH2 (Homo sapiens) (Q12809 whole entry, looked up): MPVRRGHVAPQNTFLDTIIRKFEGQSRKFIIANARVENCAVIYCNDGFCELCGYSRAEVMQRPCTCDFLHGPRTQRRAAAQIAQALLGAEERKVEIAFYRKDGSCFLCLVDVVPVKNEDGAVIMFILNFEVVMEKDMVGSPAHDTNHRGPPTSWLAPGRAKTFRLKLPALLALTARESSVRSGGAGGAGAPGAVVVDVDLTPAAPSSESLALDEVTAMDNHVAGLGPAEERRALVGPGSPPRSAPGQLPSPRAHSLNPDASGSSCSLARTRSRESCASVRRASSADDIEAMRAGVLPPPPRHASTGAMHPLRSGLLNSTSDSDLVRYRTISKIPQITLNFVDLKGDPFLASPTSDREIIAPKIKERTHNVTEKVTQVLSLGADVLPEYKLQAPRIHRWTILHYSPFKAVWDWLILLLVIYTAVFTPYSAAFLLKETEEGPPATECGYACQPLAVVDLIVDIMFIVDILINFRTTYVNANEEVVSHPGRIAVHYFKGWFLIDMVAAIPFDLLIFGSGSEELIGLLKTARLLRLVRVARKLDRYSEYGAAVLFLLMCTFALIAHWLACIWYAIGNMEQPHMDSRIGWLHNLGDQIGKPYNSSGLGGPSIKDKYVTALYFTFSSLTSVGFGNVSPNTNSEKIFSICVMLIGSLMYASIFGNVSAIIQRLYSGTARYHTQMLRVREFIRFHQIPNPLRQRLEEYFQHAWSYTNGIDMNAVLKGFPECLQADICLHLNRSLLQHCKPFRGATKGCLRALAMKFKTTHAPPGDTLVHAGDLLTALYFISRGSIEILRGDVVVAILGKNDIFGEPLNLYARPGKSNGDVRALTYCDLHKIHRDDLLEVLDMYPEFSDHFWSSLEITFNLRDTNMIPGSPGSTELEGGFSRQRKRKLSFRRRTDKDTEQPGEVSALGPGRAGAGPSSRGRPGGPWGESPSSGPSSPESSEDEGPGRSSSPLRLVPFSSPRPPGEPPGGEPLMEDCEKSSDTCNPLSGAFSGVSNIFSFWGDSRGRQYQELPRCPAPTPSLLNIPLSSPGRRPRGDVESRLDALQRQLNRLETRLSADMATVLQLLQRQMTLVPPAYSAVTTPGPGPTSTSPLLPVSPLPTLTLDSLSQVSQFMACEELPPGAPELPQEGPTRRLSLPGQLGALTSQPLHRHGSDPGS
Sequence of Luciferin 4-monooxygenase (Photinus pyralis) (P08659 whole entry, looked up): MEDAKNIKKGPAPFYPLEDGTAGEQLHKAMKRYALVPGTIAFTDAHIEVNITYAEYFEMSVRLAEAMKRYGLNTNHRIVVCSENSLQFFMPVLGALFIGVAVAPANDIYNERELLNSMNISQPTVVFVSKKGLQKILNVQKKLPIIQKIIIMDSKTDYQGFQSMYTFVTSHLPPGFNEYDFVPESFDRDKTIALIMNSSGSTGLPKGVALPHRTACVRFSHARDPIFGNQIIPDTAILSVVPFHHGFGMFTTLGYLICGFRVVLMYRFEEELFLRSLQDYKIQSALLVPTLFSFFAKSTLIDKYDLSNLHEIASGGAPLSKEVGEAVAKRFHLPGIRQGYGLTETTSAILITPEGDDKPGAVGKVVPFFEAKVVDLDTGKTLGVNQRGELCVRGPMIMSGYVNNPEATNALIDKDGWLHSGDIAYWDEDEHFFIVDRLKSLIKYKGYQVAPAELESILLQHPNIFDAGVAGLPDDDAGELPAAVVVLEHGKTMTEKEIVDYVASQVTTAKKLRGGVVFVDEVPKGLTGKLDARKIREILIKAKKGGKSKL

Row | Compound | Potency [1] | Potency [2] | Potency [3] | Potency [4]
1 | CC1CC(O)CC(C)(C)C1 (centres undefined) | inactive | inactive | inactive | inactive
2 | NC(=O)CC[C@@H]1NC(=O)[C@H](Cc2ccccc2)NC(=O)[C@H](Cc2ccc(O)cc2)NC(=O)[C@@H](N)CSSC[C@@H](C(=O)N2CCC[C@H]2C(=O)N[C@@H](CCCN=C(N)N)C(=O)NCC(N)=O)NC(=O)[C@H](CC(N)=O)NC1=O | inactive | inactive | inactive | 
3 | CC(=O)Oc1cccc(C(=O)O)c1OC(C)=O | inactive | inactive |  | 
4 | NC(=O)[C@H]1O[C@@H](O)[C@H](O)[C@@H](O)[C@@H]1O | inactive | inactive | inactive | 
5 | c1ccc2c(c1)OCC(CN1CCCCC1)O2 (centres undefined) | inactive | inactive |  | 
6 | C=C1CC[C@H](O)CC1=C/C=C1\CCC[C@]2(C)[C@@H]([C@H](C)CCCC(C)(C)O)CC[C@@H]12 | inactive |  |  | 
7 | CC(=O)N[C@@H](C=O)[C@@H](O)[C@H](O)[C@H](O)CO | inactive | inactive |  | 
8 | CC(=O)Nc1ccc(OC(C)=O)cc1 | inactive | inactive | inactive | inactive
9 | O=C(Nc1ccc(O)cc1)c1ccccc1O | inactive | 14.4 µM (active) | inactive | 
10 | CC(C)(Oc1ccc(C2CCCc3ccccc32)cc1)C(=O)O (centres undefined) | inactive | inactive |  | 
11 | O=C(O)COc1ccccc1/C=N/NC(=O)c1ccncc1 | inactive | inactive | inactive | 
12 | CC(C)(C)CC(C)(C)c1cc(Cc2cc(C(C)(C)CC(C)(C)C)cc(-n3nc4ccccc4n3)c2O)c(O)c(-n2nc3ccccc3n2)c1 | inactive | inactive | inactive | inactive
13 | CC(=O)[C@H]1CC[C@H]2[C@@H]3C=CC4=CC(=O)CC[C@@]4(C)[C@H]3CC[C@]12C | inactive | inactive | inactive | 
14 | NC(=S)NS(=O)(=O)c1ccc(N)cc1 | inactive | inactive | inactive | 
15 | Cc1nc(NS(=O)(=O)c2ccc(N)cc2)nc(C)c1Br | inactive | inactive | inactive | 
16 | O=C(O)CCC/C=C\C[C@@H]1[C@@H](/C=C/[C@@H](O)COc2cccc(C(F)(F)F)c2)[C@H](O)C[C@@H]1O | inactive | inactive | inactive | inactive
17 | O=C(CO)[C@@H](O)[C@H](O)[C@@H](O)C(=O)O | inactive |  |  | 
18 | O=C(O)[C@H]1CN(C/C=C/P(=O)(O)O)CCN1 | inactive | inactive | inactive | inactive
19 | OCCCNc1ccccc1 | inactive | inactive | inactive | 

Row | Compound | Potency [1] | Potency [2] | Potency [3] | Potency [4]
20 | CCCc1ccc(C(=O)O)cc1 | inactive | inactive | inactive | inactive
21 | CC(C)=CCC/C(C)=C/CC/C(C)=C/CC/C=C(\C)CC/C=C(\C)CCC=C(C)C | inactive | inactive | inactive | inactive
22 | N[C@H](CC(=O)O)C(=O)O | inactive | inactive | inactive | inactive
23 | CCCCCCCCCCCCCCCCCC[N+](C)(C)CCC[Si](OC)(OC)OC | inactive | inactive | inactive | 
24 | NCC[C@H](O)C(=O)N[C@@H]1C[C@H](N)[C@@H](O[C@H]2O[C@H](CN)[C@@H](O)[C@H](O)[C@H]2O)[C@H](O)[C@H]1O[C@H]1O[C@H](CO)[C@@H](O)[C@H](N)[C@H]1O | inactive | inactive | inactive | 
25 | O=C(O)CCC(=O)c1ccc(-c2ccccc2)cc1 | inactive | 4.36 µM (active) | inactive | 
26 | N=C(N)c1ccc(/C=C/c2ccc(C(=N)N)cc2O)cc1 | inactive | inactive | inactive | 
27 | CCc1cn([C@H]2C[C@H](O)[C@@H](CO)O2)c(=O)[nH]c1=O | inactive |  |  | 
28 | CCCCCCCCCCCC(=O)N(CCO)CCO | inactive | inactive |  | 
29 | COc1ccc(C[C@H](C)NC[C@@H](O)c2ccc(O)c(NC=O)c2)cc1 | 14.1 µM (active) | inactive |  | 
30 | Cc1ncc(C[n+]2csc(CCO)c2C)c(N)n1 | inactive | inactive | inactive | 
31 | CCCCCCCCCCCCCC(=O)OCC(COP(=O)([O-])OCC[N+](C)(C)C)OC(=O)CCCCCCCCCCCCC (centres undefined) | inactive | inactive | inactive | 
32 | CCN(CC)C(=S)S | inactive | inactive |  | 
33 | CN=C1C=CC(=C(c2ccc(N(C)C)cc2)c2ccc(N(C)C)cc2)C=C1 | 4.47 µM (active) | 14.4 µM (active) | 10.2 µM (active) | 14.4 µM (active)
34 | O=P(O)(O)CP(=O)(O)O | inactive | inactive | inactive | 
35 | CC(=O)NCCCS(=O)(=O)O | inactive | inactive | inactive | 
36 | Cc1cccc(C)c1Nc1ncccc1C(=O)O | inactive |  |  | 
37 | CCC(=O)c1ccc2c(c1)N(CCCN1CCN(CCO)CC1)c1ccccc1S2 | 5.01 µM (active) | inactive |  | 
